MEKK3 PB1 HTS = modulators of MEKK3-MEK5 PB1 binding, primary screen, biochemical, wildtype MEKK3, multiplex bead flow cytometry, Alexa488-MEK5 | Mitogen-activated protein kinase kinase kinase 3 (Homo sapiens), Q99759 | bead-based flow cytometry, Alexa488-MEK5 binding to MEKK3; actives lie on both sides; 0 = blocked by unlabeled MEK5, 100 = vehicle | binding response (% of control), % at 10 µM | 1.4% of 290,000 active | AID 1529, 2009;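 active means binding response more than 3 SD above or below the average of its plate-row segment, actives on both sides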;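 further: Alexa488 bead fluorescence after subtracting the streptavidin-only scavenger bead signal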
CRFBP-R2 block = antagonists of CRF-BP/CRF-R2 complex, primary screen, cell-based, HEK293, calcium dye fluorescence, uHTS; CRF-induced calcium fluorescence; inhibition, % at 11.8 µM; 0.59% of 350,000 active;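 active means inhibition of the ligand-induced calcium signal above about 50% at the single tested concentration, limit read from the data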
MEKK2 WT-MEK5 = modulators of MEK5 binding to wildtype MEKK2, primary screen, biochemical, multiplex bead flow cytometry, Alexa488-MEK5 | AID 1531, 2009 | 1.1% of 290,000 active | Mitogen-activated protein kinase kinase kinase 2 (Homo sapiens), Q9Y2U5 | binding response (% of control), % at 10 µM | Alexa488-MEK5 binding to MEKK2 WT; actives lie on both sides; in the data active means binding response below about 67% or above about 130%
MEKK2 mut-MEK5 = MEK5 binding signal on mutant MEKK2 PB1, primary screen, biochemical, multiplex bead flow cytometry, Alexa488-MEK5 | Alexa488-MEK5 binding to MEKK2 mutant | percent response, % at 10 µM | 0.35% of 290,000 active; in the data active means percent response above about 24%, passing the limit was not always enough
CRFBP-R2 agonist = agonists of CRF-BP/CRF-R2 complex, primary screen, cell-based, HEK293, calcium dye fluorescence, uHTS; calcium dye fluorescence (FLIPR); percent of saturating CRF peptide response; activation, % at 13.2 µM; 0.46% of 350,000 active; AID 588473, 2011;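 active means activation of at least 50%, plus an integration ratio under a set limit after plate pattern correction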
ABCB6 inh MLPCN = ABCB6 transporter inhibitors, primary screen, K562-ABCB6 cells, flow cytometry, MLPCN library. ATP-binding cassette sub-family B member 6 (Homo sapiens), Q9NP58. K562-ABCB6 porphyrin accumulation, 1 h; active compounds read low. fluorescence ratio to DMSO, % at 10 µM. 0.19% of 360,000 active. AID 602162, 2011;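 active means fluorescence ratio to DMSO below 75%, the collection mean minus 3 SD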;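 further: signal is porphyrin accumulated inside mitochondria; lower ratio means ABCB6 inhibition with less porphyrin fluorescence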
Target sequence (Q9NP58 whole entry, looked up): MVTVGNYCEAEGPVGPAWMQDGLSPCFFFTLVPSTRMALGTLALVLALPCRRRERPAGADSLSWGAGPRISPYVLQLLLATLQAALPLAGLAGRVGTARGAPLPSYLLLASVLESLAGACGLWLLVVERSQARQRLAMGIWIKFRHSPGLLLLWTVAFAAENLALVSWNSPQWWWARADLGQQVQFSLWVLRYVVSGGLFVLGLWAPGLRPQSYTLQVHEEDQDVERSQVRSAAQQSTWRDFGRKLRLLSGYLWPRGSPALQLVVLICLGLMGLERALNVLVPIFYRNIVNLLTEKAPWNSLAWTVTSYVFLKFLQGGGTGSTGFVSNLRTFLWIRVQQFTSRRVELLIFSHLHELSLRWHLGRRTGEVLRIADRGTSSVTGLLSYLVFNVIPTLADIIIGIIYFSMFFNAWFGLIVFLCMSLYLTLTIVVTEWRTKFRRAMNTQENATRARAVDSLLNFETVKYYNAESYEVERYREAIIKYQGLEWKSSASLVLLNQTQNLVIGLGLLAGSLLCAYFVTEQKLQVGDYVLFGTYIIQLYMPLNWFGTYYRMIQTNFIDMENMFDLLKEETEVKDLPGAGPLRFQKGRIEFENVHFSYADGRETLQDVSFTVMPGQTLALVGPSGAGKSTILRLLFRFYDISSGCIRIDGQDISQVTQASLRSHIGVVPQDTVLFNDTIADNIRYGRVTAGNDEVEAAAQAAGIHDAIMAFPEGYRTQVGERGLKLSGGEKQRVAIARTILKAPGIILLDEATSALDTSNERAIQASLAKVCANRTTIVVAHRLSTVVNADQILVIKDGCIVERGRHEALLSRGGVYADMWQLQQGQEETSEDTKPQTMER
Numbers stand for hits; 0 = inactive; - = no result shown. Rows were chosen to be rich in hits. Some 2.9% of all compounds tested hit in one or more screens of this group.

SMILES | MEKK3 PB1 HTS | CRFBP-R2 block | MEKK2 WT-MEK5 | MEKK2 mut-MEK5 | CRFBP-R2 agonist | ABCB6 inh MLPCN
N/C(=N\OCC(=O)Nc1ccccc1)c1nonc1N | 0 | 69 | 0 | 0 | 0 | 0
CC12CN3CC(C)(CN(C1)C3c1ccc(Cl)cc1)C2 (stereo not drawn) | 0 | 0 | 0 | 0 | 0 | 0
Cc1ccccc1OCC(=O)N1CCCCCCC1 | 0 | 0 | 0 | 0 | 0 | 0
Cc1ccccc1N(C(=O)Cc1c[nH]c2ccccc12)C(C(=O)NC1CCCCC1)c1ccco1 (stereo not drawn) | 0 | 0 | 0 | 0 | 0 | 0
CCOC(=O)C1CCCN(c2ncnc3c2cnn3-c2ccc(Cl)cc2)C1 (stereo not drawn) | 0 | 0 | 0 | 0 | 100.6 | 0
O=C(CN1CCc2ccccc2C1)Nc1cccc(S(=O)(=O)N2CCCC2)c1 | 0 | 0 | 0 | 0 | 0 | 0
COc1cc(/C=N/NC(=O)c2nc(-c3ccccc3)n(-c3ccccc3)n2)ccc1O | 0 | 0 | 0 | 0 | 0 | 0
COCCNc1nc(-c2cc(C)n(CCc3ccc(OC)cc3)c2C)cs1 | 0 | 0 | -5.0 | 0 | 0 | 0
CN(C)c1ccc(/C(=N\O)c2ccccc2)cc1 | 0 | 61 | 0 | 0 | 0 | 0
Cc1noc(C)c1S(=O)(=O)N1CCN(S(=O)(=O)c2ccccc2C#N)CC1 | 0 | 0 | 0 | 0 | 0 | 0
CN(C)c1ccc(/C=N/N(CCO)C2=NS(=O)(=O)c3ccccc32)cc1 | 0 | 0 | 0 | 0 | 140 | 0
O=C(OCC(=O)N1N=C(c2ccc(Cl)cc2)CC1c1ccco1)c1ccco1 (stereo not drawn) | 0 | 0 | 0 | 0 | 240.3 | 0
CC(C)N(C(=O)[C@H]1C[C@H](CC(=O)NCCCn2ccnc2)C(=O)N2CCc3c([nH]c4ccc(Cl)cc34)[C@]12C)C(C)C | - | 0 | - | - | 0 | 0
Cc1ccc(CSCC(=O)Nc2cc(S(=O)(=O)N3CCOCC3)ccc2OC(C)C)cc1 | - | 64.0 | - | - | 0 | 0
CC(O)C(NS(=O)(=O)c1ccc(Cl)cc1)C(=O)OCCOc1ccc(F)cc1 (stereo not drawn) | - | 0 | - | - | 0 | 0
CCOc1ccc(N(CC(=O)Nc2cccc(F)c2)S(=O)(=O)c2c(C)noc2C)cc1 | 0 | 0 | 0 | 0 | 0 | 0
O=C(NCc1ccc(C(F)(F)F)cc1)C1CC(c2ccc(C(F)(F)F)cc2)=NO1 (stereo not drawn) | 0 | 0 | 0 | 0 | 0 | 0
O=C(CCc1ccccc1)Nc1c(F)cccc1F | 0 | 52.5 | 0 | 0 | 0 | 0
COC(=O)/C(C#N)=C/c1c[nH]c2ccccc12 | 0 | 0 | 0 | 0 | 0 | 0
COc1cccc(/C(C)=N/NS(=O)(=O)c2ccc(Cl)cc2)c1 | 0 | 54 | 0 | 0 | 0 | 0
CCCC(CCC)c1nc2ccncc2[nH]1 | 0 | 0 | 0 | 0 | 0 | 0
S=C(NC1CCCCC1)N1CCOCCOCCN(C(=S)NC2CCCCC2)CCOCCOCC1 | 0 | 115 | 0 | 0 | 0 | 0
CN(C)S(=O)(=O)c1cccc(NC(=O)c2ccc(COc3ccccc3)cc2)c1 | 0 | 0 | 0 | 0 | 0 | 0
Cc1ccc(S(=O)(=O)Nc2ccccc2/C=N/c2nc3ccccc3n2C)cc1 | 0 | 71 | 0 | 0 | 0 | 0
O=C(C1=C(O)C(=O)N(CCc2ccccc2)C1c1ccncc1)c1cc2ccccc2o1 (stereo not drawn) | 0 | 0 | 0 | 0 | 0 | 0
SMILES | MEKK3 PB1 HTS | CRFBP-R2 block | MEKK2 WT-MEK5 | MEKK2 mut-MEK5 | CRFBP-R2 agonist | ABCB6 inh MLPCN
COc1ccccc1N(CC(=O)NCCSCc1ccc(Cl)cc1)S(C)(=O)=O | 0 | 0 | 0 | 0 | 0 | 0
CC(=O)[C@@]1(O)CCC2C3CC[C@H]4C[C@@H](O)CC[C@]4(C)C3CC[C@@]21C (stereo partly drawn) | - | 0 | - | - | 0 | 0
CC(=O)Nc1sc(N/N=C/c2ccccc2)nc1-c1ccc(C)cc1 | 0 | 0 | 0 | 0 | 0 | 0
O=C(Nc1ccccc1)c1sc(N2CCOCC2)nc1-c1ccccc1 | 0 | 0 | 0 | 0 | 0 | 0
Cc1nc2ccccc2n1CCOc1ccc([N+](=O)[O-])cc1 | 0 | 96 | 0 | 0 | 0 | 0
O=C(NCc1ccc2c(c1)OCO2)c1nn(-c2ccccc2)c(=O)c2ccccc12 | 0 | 0 | 0 | 0 | 0 | 65
CCOC(=O)c1cc([N+](=O)[O-])c([N+](=O)[O-])cc1NC(C)=O | 0 | 51 | 0 | 0 | 0 | 0
CCN1C(=NCCCOC(C)C)N[C@@H](CCc2ccccc2)[C@H](C(=O)NCCCOC(C)C)[C@H]1C | - | 0 | - | - | 0 | 0
O=C(CNC(=O)C1CCCCC1)Nc1ccc(F)c(Cl)c1 | 0 | 65 | 0 | 0 | 0 | 0
NC(=O)c1ccc(N2CCNC(=O)C2)c([N+](=O)[O-])c1 | 0 | 0 | 0 | 0 | 0 | 0
CCN(CC)C(=O)CSc1nc2cc(S(=O)(=O)N3CCOCC3)ccc2n1CC | 0 | 0 | 0 | 0 | 0 | 0
O=C(CN1CCCC1)Nc1ccccc1Sc1ccccc1 | 0 | 0 | 0 | 0 | 52 | 0
O=C(NNC(=O)c1ccco1)c1ccc(NS(=O)(=O)c2cccs2)cc1 | - | 0 | - | - | 0 | 0
Oc1cccc(C(O)CNCc2ccc(OCc3ccc(Cl)cc3Cl)cc2)c1 (stereo not drawn) | 0 | 0 | 155 | 0 | 0 | 0
Cc1ccc(S(=O)(=O)N2CCN(CC(=O)Nc3ccnn3C3CCCC3)CC2)cc1 | - | 0 | - | - | 0 | 0
COc1cccc(C2CC(c3cccs3)=NN2C(=O)c2ccco2)c1O (stereo not drawn) | 0 | 67.2 | 0 | 0 | 0 | 0
COc1cccc(COC(=O)C2CCN(C(=O)c3ccc(F)cc3)CC2)c1OC | - | 0 | - | - | 0 | 0
Cc1c(C(=S)Nc2ccccc2)cnn1-c1ccc([N+](=O)[O-])cc1 | 0 | 0 | 4.0 | 0 | 0 | 0
O=C1NC[C@H](Cc2ccccc2)N(CC2CCN(CCCC3CCCC3)CC2)C1=O | - | 0 | - | - | 0 | 0
Cc1ccc(-n2[nH]c(C)c(/C=N/Nc3ccc([N+](=O)[O-])cc3[N+](=O)[O-])c2=O)cc1 | 0 | 112 | 0 | 0 | 0 | 0
Cc1ccc(NC(=O)C2CCCN2C(=O)c2cccs2)cc1C (stereo not drawn) | - | 54 | - | - | 0 | 0
COc1cc2ncnc(NCc3cccc(Cl)c3)c2cc1OC | 0 | 0 | 138.0 | 0 | 0 | 0
O=C1/C(=C\c2cccc([N+](=O)[O-])c2O)SC(=S)N1Cc1ccccc1 | 0 | 77 | 0 | 0 | 0 | 0

Assay outcomes as filed in PubChem.
